ADAM10 inh = inhibitors of human ADAM10; recombinant ADAM10, EDANS/DABCYL FRET peptide cleavage, 3 h; AID 720582; inhibition, % at 7 µM; hit rate 0.62% among 370,000; O14672;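 active means inhibition above a per-campaign cutoff equal to the mean of compounds falling between control-based bounds plus 3 SD, cut at about 20% in these data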
ADAM17 inh = ADAM17 inhibition, QFRET primary screen; recombinant ADAM17, EDANS/DABCYL FRET peptide cleavage; AID 720648; inhibition, % at 6.95 µM; P78536; hit rate 0.83% among 370,000;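 active means inhibition above the mean of compounds lying between control limits plus 3 SD, set per campaign, cut at about 8.5% in these data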
sPLA2-III inh = Inhibits HGIII-sPLA2 liposome hydrolysis, primary screen; QFRET BODIPY PC-A2 liposome hydrolysis, fluorescence; inhibition, % at 12.2 µM; AID 743126; Q9NZ20; hit rate 0.56% among 370,000;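 active means inhibition above mean plus 3 SD of compounds lying within the high and low control bounds, cut at about 19% in these data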
PLC-beta3 inh = PLC-beta3 (human) inhibition, primary screen; Purified PLC-beta3, fluorogenic substrate, fluorescence; hit rate 0.18% among 370,000; inhibition, % at 12.2 µM; in the data active means inhibition above about 11%
KLK7 zymogen act = activators of human kallikrein-7 zymogen. P49862. activation, % at 7 µM. purified proKLK7, EDANS-DABCYL substrate fluorescence; 100% is mature enzyme control, 0% vehicle. AID 652039. hit rate 0.9% among 370,000;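 active means activation above the mean of all tested compounds plus 3 SD, computed per campaign excluding outliers beyond control limits, cut at about 13% in these data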
Target sequence (P49862 whole entry, looked up): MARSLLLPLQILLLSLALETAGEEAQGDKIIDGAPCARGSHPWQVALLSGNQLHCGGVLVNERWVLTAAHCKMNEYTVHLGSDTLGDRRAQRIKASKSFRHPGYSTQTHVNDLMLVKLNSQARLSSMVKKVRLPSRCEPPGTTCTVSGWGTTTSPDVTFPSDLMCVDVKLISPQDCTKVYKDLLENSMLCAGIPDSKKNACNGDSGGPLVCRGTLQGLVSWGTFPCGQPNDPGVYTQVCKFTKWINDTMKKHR
PLC-gamma1 inh = inhibitors of human phospholipase C gamma1. AID 720700. inhibition, % at 12.2 µM. hit rate 0.84% among 370,000. purified PLC-gamma1, fluorogenic substrate, fluorescence; in the data active means inhibition above about 9.5%
KLK7 act conf = confirmation of human kallikrein-7 zymogen activators; shares compounds with KLK7 zymogen act; hit rate 68% among 3,200; purified proKLK7, EDANS-DABCYL substrate fluorescence; scaled: vehicle 0, mature enzyme 100; activation, % at 7 µM; AID 686949;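 active means activation, as change over the incubation, above the mean of all tested compounds plus 3 SD, cut at about 13% in these data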
EDANS interfere = counter-screen for kallikrein-7 activators: EDANS-DABCYL optical interference. shares compounds with KLK7 zymogen act. EDANS-DABCYL substrate fluorescence interference, no enzyme, 4 h; solvent 0%, active enzyme control 100%. activation, % at 7 µM. hit rate 80% among 3,200. AID 686952;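 active means activation above the all-compound mean plus 3 SD, ignoring values outside control-based bounds, cut at about 4.8% in these data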;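 further: value is the 4 h activation minus the activation read at time zero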
EDANS interf = optically interferes with EDANS-DABCYL fluorescence, kallikrein-7 activator counter-screen | EC50, µM | AID 720493 | shares compounds with KLK7 zymogen act | EDANS-DABCYL peptide fluorescence interference, no enzyme | hit rate 20% among 250;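 active means compounds that raise the fluorescence signal in this interference counterscreen, with EC50 at or below 10 µM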;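 further: intact quenched peptide substrate alone read at 355 nm excitation and 520 nm emission; signal is fluorescence gain from T0 to T4 after four hours at room temperature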
Large screens that a line does not name were inactive (follow-up assays come after a bar, where shown). Sampled rows, rich in hits. Any-hit rate of the full collection: about 3.4%.

O=C(OCC(=O)N1CCOCC1)c1ccc2ccccc2c1O	none
COc1ccc(NC(=O)c2cc3cc(OC)ccc3oc2=O)cc1	none
COc1ccc(NC(=O)CSc2nnc(-c3ccncc3)n2C)cc1	none
NC(=O)N/N=C/c1ccccc1OC(=O)c1cc2ccccc2oc1=O	KLK7 zymogen act 78.7 | KLK7 act conf 259.4 | EDANS interfere 259.3
Cn1ccnc1C(=O)O[C@@H]1CCC[C@@]2(C(=O)N(Cc3ccccc3)c3ccccc32)[C@H]1NC(=O)CCc1ccccc1	none
CCc1ccc(OCc2n[nH]c(=S)n2Cc2ccccc2)cc1	none
O=C(c1ccc(CS(=O)Cc2ccc(Cl)cc2)o1)N1CCN(c2cccc(Cl)c2)CC1 (stereo not given)	none
CCOCCCn1c(=N)c(C(=O)NCCN2CCOCC2)cc2c(=O)n3cccc(C)c3nc21	KLK7 zymogen act 45 | KLK7 act conf 14 | EDANS interfere inactive | EDANS interf inactive
CC(C)OC(=O)CC(=O)CSc1nc2c(c(-c3cccs3)c1C#N)CCC2	KLK7 zymogen act 15 | KLK7 act conf inactive | EDANS interfere 12
C[C@H](CO)N1C[C@H](C)[C@@H](CN(C)C(=O)Nc2ccccc2)Oc2ccc(NC(=O)Nc3ccc(C(F)(F)F)cc3)cc2C1=O	none
COc1cc(OC)c(C(=O)OCC(=O)Nc2c(C)n(C)n(-c3ccccc3)c2=O)cc1OC	none
CCOCCCNC(=S)Nc1ccc2nc(N3CCCC3)cc(C)c2c1	KLK7 zymogen act 17 | KLK7 act conf inactive | EDANS interfere 12
N#Cc1c(C(F)(F)F)cc(C2CC2)[nH]c1=O	KLK7 zymogen act 17.6 | KLK7 act conf 16.3 | EDANS interfere 22.9
Cc1cccc(N2C(=O)C(Cc3ccccc3)NC2=S)c1 (stereo not given)	none
CC(=O)c1c(C)[nH]c(C(=O)OCC(=O)NCCc2ccc(F)cc2)c1C	none
COc1cc2c(cc1OC)CN(C(=O)CSc1n[nH]c(N)n1)CC2	KLK7 zymogen act 18.3 | KLK7 act conf inactive | EDANS interfere inactive
CCC(=O)N1CCc2cc(-c3csc(NC(=O)c4ccco4)n3)ccc21	KLK7 zymogen act 98 | KLK7 act conf 22 | EDANS interfere 16 | EDANS interf inactive
CNC(=S)NNC(=O)CSCc1c(Cl)cccc1Cl	none
COC(=O)[C@]12C[C@H](CC(=O)NCC3CCCCC3)C(=O)N(Cc3cccc4ccccc34)C1=C[C@H](COCc1ccccc1)O[C@@H]2C	none
COC(=O)[C@]12C[C@H](CC(=O)N3CCN(C(=O)c4ccco4)CC3)C(=O)N(Cc3ccco3)C1=C[C@H](C1CCCC1)O[C@@H]2C	none
COc1ccccc1-c1c(C)oc2c(CN3CCCCC3C)c(O)ccc2c1=O (stereo not given)	KLK7 zymogen act 53 | KLK7 act conf 66 | EDANS interfere 69
CCCCCC(=O)Nc1nc2ccccc2[nH]1	none
O=C(c1cn(-c2ccccc2)nc1-c1ccccc1)N1CCOCC1	none
COc1ccc(/C=N/NC(=O)c2ccn[nH]2)cc1COc1ccc(F)cc1	none
COc1cc(OC)c(/C=N/NC(=O)c2ccncc2)c(OC)c1	KLK7 zymogen act 14 | KLK7 act conf inactive | EDANS interfere 9.1
CCCCNC(=O)C[C@H]1C[C@@]2(C(=O)OC)C(=C[C@H](C(C)C)O[C@@H]2C2CC2)N(CCc2ccc(OC)c(OC)c2)C1=O	none
CCCC(=O)Nc1ccc2nn(-c3ccc(OC)cc3)nc2c1	KLK7 zymogen act 18 | KLK7 act conf 35 | EDANS interfere inactive | EDANS interf inactive
CCOc1ccccc1Oc1c(C)oc2c(CN3CCN(C)CC3)c(O)ccc2c1=O	KLK7 zymogen act 77 | KLK7 act conf 77 | EDANS interfere 74
CCOc1ccc(/C=N/OCC(=O)Nc2ccc(OCc3ccccc3)cc2)cc1OC	none
COC(=O)[C@]12CCCCC=C1N(Cc1ccc(OC)cc1)C(=O)[C@@H]2CC(=O)NCc1ccc(C)o1	none
CCN(Cc1ccccc1)S(=O)(=O)c1ccc(S(=O)(=O)N(Cc2ccccn2)Cc2ccco2)cc1	none
Cc1cc2nc(-c3ccc(SCc4ccccn4)nc3)[nH]c2cc1C	KLK7 zymogen act 127 | KLK7 act conf 25 | EDANS interfere 16 | EDANS interf inactive
COc1ccc(OC)c(C(c2c(O)nc(SC)[nH]c2=O)c2c(O)nc(SC)[nH]c2=O)c1	KLK7 zymogen act 12.8 | KLK7 act conf 15.3 | EDANS interfere 14.7
O=C(Nc1c(-c2ccc(C(F)(F)F)cc2)nc2ncccn12)C1CC1	KLK7 zymogen act 27 | KLK7 act conf 29 | EDANS interfere 27
COCCCNC(=O)C[C@H]1C[C@@]2(C(=O)OC)C(=C[C@H](C(C)C)O[C@@H]2C2CC2)N(Cc2ccco2)C1=O	none
CC(=O)OCC(=O)[C@@]1(O)CC[C@H]2[C@@H]3CCC4=CC(=O)CC[C@]4(C)[C@H]3[C@@H](O)C[C@@]21C	none
COC(=O)[C@]12C[C@H](CC(=O)N3CCOCC3)C(=O)N(Cc3ccc4c(c3)OCO4)C1=C[C@H](C(C)C)O[C@@H]2C1CC1	none
Cc1cc(-n2c(C)cc(C(=O)COc3ccc4ccc(=O)oc4c3)c2C)no1	KLK7 zymogen act 59 | KLK7 act conf 44 | EDANS interfere 54
CN1CCN(Cc2c(O)ccc3c(-c4ccccc4)cc(=O)oc23)CC1	KLK7 zymogen act 17 | KLK7 act conf inactive | EDANS interfere inactive
O=C(Nc1ncc2c(n1)-c1ccccc1OC2)c1ccc(F)cc1	KLK7 zymogen act 32 | KLK7 act conf 15 | EDANS interfere 12 | EDANS interf inactive
Nc1ccc(Cl)cc1C(=O)OCC(=O)NC1CCS(=O)(=O)C1 (stereo not given)	KLK7 zymogen act 14 | KLK7 act conf 23 | EDANS interfere 19 | EDANS interf inactive
COC1OC2COC(c3ccccc3)OC2C(OC(=O)c2ccccc2)C1OC(=O)c1ccccc1 (stereo not given)	none
O=C(CSc1nnc(-c2cnccn2)n1-c1ccccc1)c1ccccc1Br	none
COc1ccc2c(C)c(CC(=O)N3CCN(C(=O)C4COc5ccccc5O4)CC3)c(=O)oc2c1 (stereo not given)	none
Cc1cc(=O)oc2c(CN3CCCC3)c(O)ccc12	KLK7 zymogen act 45 | KLK7 act conf 76 | EDANS interfere 75
CCCn1c(NC(=O)c2ccccc2)nc(Cc2ccccc2)c1-c1ccc(OC)cc1	none
CCN(CC)CCNS(=O)(=O)c1ccc2c3c(cccc13)C(=O)N2	KLK7 zymogen act 100 | KLK7 act conf 58 | EDANS interfere 70
O=C(COC(=O)c1cc(=O)c2ccccc2o1)Nc1c(F)c(F)c(F)c(F)c1F	none
COc1ccccc1Oc1c(C)oc2c(CN3CCOCC3)c(O)ccc2c1=O	KLK7 zymogen act 189 | KLK7 act conf 42 | EDANS interfere 49

Bioassay records deposited in PubChem by The Scripps Research Institute Molecular Screening Center.
